In PubChem BioAssay (NCI):
Compounds without any hit were thinned out: in the full panel of roughly 83,000, 20% have a hit.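 Activity criterion: percent growth below 10, measured after cells in 96-well plates were exposed to a single compound concentration for 48 hours.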 Values without a mark were called inactive. The source made the active and inactive calls.

system: HS 578T breast; experiment: NCI-60 one-dose screen, 48 h (100 = growth as untreated, 0 = no growth, -100 = all killed); details: 10 µM unless noted
Description: Growth inhibition of the HS 578T human tumor cell line is measured as a screen for anti-cancer activity. Cells are grown in 96 well plates and exposed to the test compound for 48 hours. Compounds are tested at a single concentration, which is 10^-5 M for most compounds. The reported endpoint is percent growth (GI% or GIPRCNT), where numbers from 0 - 100% represent growth inhibition, and numbers from -100% - 0 represent cell death. For example, a value of 40 represents 60% growth inhibition. A value of 0 means no net growth occurred over the course of the experiment. A value of -40 indicates 40% of cells at the beginning of the experiment died by the end of the experiment. A value of -100 means all cells are dead at the end of the experiment.
NCI-60 Human Tumor Cell Lines Screen was performed using the standard one-dose NCI protocol, which is described in more detail at https://dtp.cancer.gov/discovery_development/nci-60/default.htm.
Compounds with GIPRCNT values below 10 were considered active. Activity score was based on GIPRCNT using the following formula: […]
Score is 0 for GIPRCNT values of 100 or above, 50 for GIPRCNT values of 0, and 100 for GIPRCNT values of -100.

Compound	growth
N#Cc1c(-c2ccccc2)cc(-c2ccccc2)n(CCC(=O)O)c1=O	58.2%
CCN(CC)CCSc1ncnc2c1cnn2-c1ccc(S(N)(=O)=O)cc1	103%
Cc1cc(-c2ccccc2)cc(C)n1	111%
CCC(=O)Nc1cc2c(cc1Cl)-c1ccccc1C2	111%
CCN(CC)CCNCC(=O)Oc1ccc(/C=C/C(=O)CC(=O)/C=C/c2ccc(OC(=O)CNCCN(CC)CC)c(OC)c2)cc1OC	-3.97% (active)
CCN1CCN(c2nc(NNC(=O)Cc3ccccc3)nc(N3CCN(C(c4ccccc4)c4ccccc4)CC3)n2)CC1	96.1%
N#Cc1ccccc1C#Cc1ccccc1C#Cc1ccc(OCCCCCCOc2ccc(C#Cc3ccccc3C#Cc3ccccc3C#N)cc2)cc1	110%
COc1cccc(/C=C2\Cc3ccccc3C2=O)c1	111%
CC(=O)Nc1ccc(C(=O)COc2ccc(/C=C3\CCc4ccccc4C3=O)cc2)cc1	99%
CSc1nc(N)c2c(n1)N(C)C=NS2(=O)=O	118%
N#CC(C#N)C(C#N)C#N	102%
CC(=O)OC1Oc2cc(C)c(C)cc2-c2oc(=O)c(-c3ccccc3)cc21 (stereo not given)	-19.5% (active)
Clc1ccc(C2c3ccccc3-c3nccn32)c(Cl)c1 (stereo not given)	73.7%
CC(=O)Nc1c(Cl)cc2c(c1Cl)Cc1ccccc1-2	114%
O=CN1N=C(c2ccc(Nc3ccnc4cc(Cl)ccc34)cc2)CC1c1ccc(Cl)cc1 (stereo not given)	28.1%
CC12CCC3C(=CCc4cc(O)ccc43)C1CCC2=O (stereo not given)	104%
O=C(O)CNC(=O)C1(N2C(=O)c3ccccc3C2=O)CCCC1	128%
Nc1ccc2c(c1)C(=O)c1cc(Cl)c(Cl)cc1-2	105%
Cc1ccc(NC(=O)c2sc3nc4c(cc3c2N)C(=O)CCC4)cc1	107%
O=C(N/N=C/c1ccc(Cl)cc1Cl)c1ccccc1Nc1cccc(C(F)(F)F)c1	49.3%

Compound	growth
O=C(/C=C/c1cccc(O)c1)c1cccc(-n2cc(-c3ccccc3)[nH]c2=O)c1	46%
c1ccc(-c2nc(Nc3nccnn3)c3ccccc3n2)cc1	98.8%
CCCCCN(CCCCC)CCCNc1c2c(nc3ccc(Cl)cc13)CCCC2	71.6%
C[C@]12CCC(=O)C=C1CCC1C2[C@@H](O)C[C@@]2(C)C1CC[C@]2(O)C(=O)COC(=O)CCC(=O)O (stereo not given in full)	138%
O=Cc1ncc(-c2ccc(C(F)(F)F)cc2)c(NC2CCCCCC2)n1	-39.1% [100 µM] (active)
O=c1ccn(C2CC=C(CO)O2)c(=O)[nH]1 (stereo not given)	112%
Cc1ccc(C(NC(=O)c2ccccc2)c2ccc3cccnc3c2O)cc1 (stereo not given)	69.5%
COc1cc(/C=C/c2cc(/C=C/c3ccc(O)c(OC)c3)n(C(=O)c3ccc(Cl)cc3)n2)ccc1O	10.1%
COC(=O)c1c(NC(=O)CSc2nnnn2-c2ccc(OC)cc2)sc(C)c1C	31.7%
COc1ccc2cc(-c3nc4ccccc4[nH]3)c(=O)oc2c1	125%
CCOC(=O)Nc1ccc2c3c(cccc13)-c1ccccc1-2	16.6%
Cc1onc(-c2ccccc2Cl)c1C(=O)N[C@@H]1C(=O)N2[C@@H]1SC(C)(C)[C@@H]2C(=O)O	114%
CCSCC1CC(O)(c2ccccc2)C(c2ccccc2)C(c2ccc(Cl)cc2)O1 (stereo not given)	-11% (active)
C(#Cc1ccccc1C#Cc1ccccn1)c1ccc(OCCCCCCOc2ccc(C#Cc3ccccc3C#Cc3ccccn3)cc2)cc1	72.7%
COc1ccc(C2CC(c3ccc4c(c3)OCO4)=NN2C=O)cc1 (stereo not given)	115%
CCc1ccc(-c2nc(SCC(=O)NC3CCCCC3)n[nH]2)cc1	74.6%
CO[C@H]1/C=C/O[C@@]2(C)Oc3c(C)c(O)c4c(O)c(c(/C=N/N5C(C)CN(Cc6ccc(C#N)cc6)CC5C)c(O)c4c3C2=O)NC(=O)/C(C)=C\C=C\[C@H](C)[C@H](O)[C@@H](C)[C@@H](O)[C@@H](C)[C@H](OC(C)=O)[C@@H]1C (stereo not given in full)	45.6%
CCCCN=C(N)c1ccc(OCCSCCOc2ccc(C(N)=NCCCC)cc2)cc1	47.4%
C[C@H]1O[C@@H](O[C@H]2[C@@H](O)C[C@H](O[C@H]3[C@@H](O)C[C@H](O[C@H]4CC[C@]5(C)C6C[C@@H](O)[C@]7(C)[C@@H](C8=CC(=O)OC8)CC[C@]7(O)C6CC[C@@H]5C4)O[C@@H]3C)O[C@@H]2C)C[C@H](O)[C@@H]1O (stereo not given in full)	-9.01% (active)
O=C(c1ccc(N2CCOCC2)cc1[N+](=O)[O-])N1CCOCC1	33%
